We go through 14 compounds from PubChem BioAssay (EPA / NIEHS).

Calls of active or inactive are those of the source. How the source made its calls: active means hit-call score of the fitted dose curve at least 0.9, where 1 is the maximum; inactive means score below 0.9.

Read-out in the experiment: cysteine-aspartic acid protease (CASP8), CASP8 (gene 841)
The experiment is described as follows: LTEA_HepaRG_CASP8: Life Technologies and Expression Analysis (LTEA) Assay for cysteine-aspartic acid protease (CASP8) using HepaRG (AID 2283480). The note with it: mRNA level, 48 h; actives raise or lower the signal. Here is the method: LTEA_HepaRG is a cell based, multiplexed-readout assay that uses HepaRG, a human liver cell line, with measurements taken at 48 hours after chemical dosing on a 96-well plate.LTEA_HepaRG_CASP8 is one of 102 assay component(s) measured in the LTEA HepaRG cell culture assay. It is a marker of Cell proliferation, survival, death.Data from the assay component LTEA_HepaRG_CASP8 was analyzed into 1 endpoint. This assay endpoint, LTEA_HepaRG_CASP8, was analyzed with bidirectional fitting relative to DMSO as the negative control and baseline of activity. Using a type of inducible reporter, measures of mRNA induction for gain or loss-of-signal activity can be used to understand regulation of transcription factor activity. To generalize the intended target to other relatable targets, this assay endpoint is annotated to the protease intended target family, where the subfamily is cysteine protease.
A total of 1060 chemcials from the ToxCast library were tested in eight-point concentration-response experiments. Cell culture and cytotoxicity assays were conducted at Thermo Fisher Scientific's Custom Services facility (Madison, WI). A single lot of human HepaRG cells (Thermo Fisher Scientific, Frederick, MD) was used for the cell culture experiments. 96-well format collagen type I coated plates of human HepaRG cells were prepared using established methods. Briefly, cryopreserved HepaRG cells were thawed, plated at a density of approximately 100,000 cells/well in HepaRG Thaw, Plate, and General Purpose media (HPRG770, Thermo Fisher Scientific), and incubated for 48 hours. 0.5% DMSO was selected as vehicle control to balance the requisite need of DMSO in HepaRG cultures to maintain differentiation (for example, baseline metabolism, proportions of hepatocytes vs. cholangiocytes), while enabling further hepatic receptor pathway activation (for example, PXR and CAR) in response to chemical exposure. 48 hours after plating, the culture medium was replaced with HepaRG Serum-Free Incudtion Media. Cells were exposed to each test chemical in duplicate and maintained in CO2 incubators for another 48 hours. Chemical plates were thawed to room temperature and 200x concentrations of treatment groups were prepared. 8-point conentration-reponse curves were made with the highest exposure at 100 uM, followed by half-log dilutions, all in 0.5% DMSO. Each test plate contained variouse controls, induction positive controls (1mM phenobarbital), cytotoxicity positive controls ([…] aflatoxin B1), vehicle controls (0.5% DMSO), and total lysis controls (0.5% DMSO). Cell morphology images were taken using an Essen IncuCyte FLR automated microscope, with six 96-well plates imaged in about 24 minutes. Images were captured and exported and JPEG files. Spent culture media was transfered to black-well plates for the LDH assay, and remaining media was sorted at -80 C for later use. Cells were treated with RLT buffer and frozen until shipped for gene expression analysis. Total RNA was isolated from the cell suspension in 75 uL of Buffer RLT (Qiagen, Germantown, MD 20874) by Quintiles/Expression Analysis (Durham, NC) using a custom isolation procedure. Total RNA from each plate well was transferred to a preamplification plate. Fluidigm's 96.96 Dynamic ArrayTM (Fluidigm, Amsterdam, the Netherlands) technology was used for gene expression analyses by quantitative reverse transcription polymerase chain reaction (qRT-PCR, performed by Quintiles/Expression Analysis, Durham, NC)89. Standard TaqManTM Assays (Applied Biosystems/ThermoFisher Scientific, Foster City, CA) were used to assess the expression of 93 genes selected based on their selectivity and sensitivity to important hepatic receptors known to be modulated by environmental chemicals; importance in human hepatocyte functionality; and hepatotoxicity. […]
Take `Cc1cc(C)cc(C)c1`: the compound was called inactive.
With `Clc1cccc(Cl)c1`, the outcome was inactive.
`CN(C)C(=S)S`: the result was inactive.
Turning to `CC(C)(C)c1ccccc1O`, the compound was called inactive.
Turning to `COc1ccccc1N`, the result was inactive.
As for `Oc1c(Cl)cc(Cl)cc1Cl`, the AC50 was 50 µM (active).
Consider `Clc1cccc(Cl)c1Cl`, for which the compound was classed as inactive.
Turning to `O=C(N[C@H]1CN2CCC1CC2)c1ccc2c(c1)OCCO2`, the call was inactive.
Consider `Oc1cc(Cl)c(Cl)cc1Cl`, for which the outcome was inactive.
In the case of `N#Cc1cccnc1`, the compound was called inactive.
`OCCN(CCO)CCO`: the outcome was inactive.
For `CC(C)O.CC(C)O.OCCN(CCO)CCO.OCCN(CCO)CCO.[Ti]`, the result was inactive.
With `O=C(O)C1(c2ccc3c(c2)OC[C@H](Cc2ccc(-c4ccccc4)cc2)[C@H]3O)CCCC1`, the compound was called inactive.
On to `CCCCCCCCCCCCc1cccc(S(=O)(=O)O)c1`, for which the outcome was inactive.

One may read the AC50 as the concentration giving half of the maximal activity seen.
